Assay outcomes: PubChem, National Center for Advancing Translational Sciences (NCATS)
PNC assembly inh = inhibitors of perinucleolar compartment assembly; PC3M PTB-GFP, PNC prevalence imaging, 16 h; hits give low values; activity change (PNC), negative = inhibition, % at 10 µM; 3.1% of 140,000 active; AID 2417;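 active means readout at or below -70, meaning at least 70% loss of cells showing the perinucleolar compartment, a nuclear body marking cancer cells; inconclusive means readout between -30 and a set limit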;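 further: plate controls were DMSO wells for no effect and camptothecin positive control wells for full effect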
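Read-out is percentage of cells bearing a perinucleolar compartment, from automated 20x imaging of fixed, Hoechst-stained PC3M PTB-GFP cells. Cells were seeded 4 h, then exposed 16 h to compound (23 nl of library stock) in duplicate plates.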
ALDH1A1 inh = inhibitors of human aldehyde dehydrogenase 1A1 | P00352 | Purified ALDH1A1, NADH fluorescence, propionaldehyde substrate | Potency, µM (doses to about 75.3 µM), for the others: at the top dose activity, negative = inhibition, hits mostly inhibitors | 7.3% of 220,000 active | AID 1030;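 further: potency means the concentration at half of the fitted maximal effect; plate controls were no enzyme wells and a reference inhibitor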
Target sequence (P00352 whole entry, looked up): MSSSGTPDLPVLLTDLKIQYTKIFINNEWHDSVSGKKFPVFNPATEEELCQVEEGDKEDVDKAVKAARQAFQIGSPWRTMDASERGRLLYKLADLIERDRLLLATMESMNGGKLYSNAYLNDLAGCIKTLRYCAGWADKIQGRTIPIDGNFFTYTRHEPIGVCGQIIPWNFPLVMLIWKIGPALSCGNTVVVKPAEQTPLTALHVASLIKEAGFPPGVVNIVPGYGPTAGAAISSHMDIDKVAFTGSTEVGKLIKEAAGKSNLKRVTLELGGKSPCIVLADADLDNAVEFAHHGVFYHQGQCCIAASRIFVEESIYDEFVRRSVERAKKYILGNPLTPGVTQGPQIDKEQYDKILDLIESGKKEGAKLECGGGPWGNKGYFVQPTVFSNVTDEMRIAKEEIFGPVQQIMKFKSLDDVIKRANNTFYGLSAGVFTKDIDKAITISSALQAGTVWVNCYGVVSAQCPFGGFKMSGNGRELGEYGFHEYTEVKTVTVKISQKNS
HPGD inh = blocks human HPGD enzyme activity | 4.3% of 150,000 active | AID 894 | purified HPGD, NADH fluorescence kinetic, PGE2 substrate | Potency, µM, inactives show at the top dose activity change, negative = inhibition, usual class: inhibitors; further: potency means the concentration at half of the fitted maximal effect
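NADH formation kinetics: reaction with 30 uM PGE2 and 1 mM NAD+ (final), 20 nM enzyme, Tris-HCl pH 8 with Tween 20, after 15 min compound preincubation at room temperature. Fluorescence change, last versus first of five reads.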
* = called active by the depositor; u = inconclusive; x = no result shown; ! = a repeat was not active; [ ] = dose if it differs, or a comment. This is a sample that favours compounds with a hit; in the whole collection about 11% have one here. Unless noted, the call rests on the fitted dose curve; in most records, active means well fitted inhibition curve with a large enough effect (not every such curve was filed as active); inconclusive means small, poorly fitted or top-dose-only effect, or another doubt; inactive means no such curve, though single readings can be large or run the other way. Unless noted, on the % scale 0 is the no-effect control and ±100 the full control effect.

SMILES	PNC assembly inh	ALDH1A1 inh	HPGD inh
Cc1cc(C)c2cc(CN(CC3CCCO3)C(=S)NCc3ccco3)c(=O)[nH]c2c1 (stereo unspecified)	x	16µM*	x
COc1ccc(C2C(C(=O)N3CCN(C)CC3)c3ccccc3C(=O)N2C2CCCCC2)cc1 (stereo unspecified)	u	-1%	-3%
Cc1ccc(C2C(C(=O)c3sc(C)nc3C)=C(O)C(=O)N2CCCN(C)C)o1 (stereo unspecified)	20	0%	-5%
COCCCNC(=O)C1CCCN(C(=O)Nc2ccc(OC)cc2)C1 (stereo unspecified)	u	1%	-4%
O=[N+]([O-])c1cc(/C=N/n2cnnc2)ccc1N1CCCC1	x	1µM*	x
O=C(O)c1cc2ccccc2c(Cc2cc3ccccc3c(C(=O)O)c2O)c1O (tested in a mixture with another compound)	x	u	-14%
Cc1ccnc2ccc(SC(F)(F)F)cc12	x	2%	x
CCC(=O)Nc1sc2c(c1C(=O)N(C)C)CCCCC2	-16	u	2%
O=C(Nc1cccnc1Cl)C1c2ccccc2Oc2ccccc21	14	-3%	-15%
CC(N1CCOC1=O)S(=O)(=O)c1ccccc1 (stereo unspecified)	-110*	-15%	-12%
CCC(=O)c1ccc(OCC(O)Cn2c(C)nc3ccccc32)cc1 (stereo unspecified)	-121*	4%	-14%
S=c1[nH]nc(-c2ccccn2)n1/N=C/c1cccs1	-22	2%	-19%
COC(=O)c1ccccc1NC(=O)CSc1nc(C)cc(C)n1	x	-6%	x
O=C(CCCNS(=O)(=O)c1ccc(Br)cc1)N1CC[C@@]2(O)CCCC[C@H]2C1	-9	-5%	-8%
COc1ccccc1N1CCN(C(c2cc3cc(C)ccc3[nH]c2=O)c2nnnn2C2CCCC2)CC1 (stereo unspecified)	u	14µM*	-3%
O=C(COC(=O)C1(c2ccccc2)CC1)N1CCN(c2ccc(F)cc2)CC1	32	-10%	-5%
CCN(CC)/C(Sc1ccccc1)=C(/C(Cl)=C(Cl)Cl)[N+](=O)[O-]	x	-8%	x
CCCCn1c(CN2CCN(c3ccccc3)CC2)nc2c1c(=O)n(C)c(=O)n2C	14	u	-5%
COc1ccccc1CN1CCC2(CC1)CCN(C(=O)c1cccn1C)CC2	x	-5%	-5%
Cc1noc(C)c1C(=O)OCC(=O)c1c(N)n(CC(C)C)c(=O)n(C)c1=O	19	11%	-9%
COc1ccc(C(=O)N/N=C\c2coc3ccccc3c2=O)cc1	x	3.5µM*	x
CCCCCn1c(=O)[nH]c2cc(C(=O)NCc3ccco3)ccc2c1=O	0	u	u
Cc1ccc(N2CC(C(=O)Nc3ccc(S(=O)(=O)Nc4nccc(C)n4)cc3)CC2=O)cc1 (stereo unspecified)	x	-10%	x
CC(=O)Nc1ccc(C(=O)CSc2ncn(-c3ccccc3)n2)cc1	13	u	13µM*
O=C1CC(C2CCCO2)C(=O)N1c1ccc(Cl)c(Cl)c1 (stereo unspecified)	x	-7%	x
SMILES	PNC assembly inh	ALDH1A1 inh	HPGD inh
N#CC1=C(N)N(c2ccccc2C#N)C2=C(C(=O)CCC2)C1c1ccsc1 (stereo unspecified)	31	25µM*	-29%
c1ccc2c(c1)OCCOCCOCCOCCOCCOc1ccccc1OCCOCCOCCO2	44	2%	-3%
Cc1nnc(SCc2nnc(-c3ccccc3)o2)n(N)c1=O	33	5%	-29%
Fc1ccccc1CSc1nnc(-c2ccccc2)o1	u	-13%	10µM*
Cn1ccnc1C(=O)c1ccc(S(=O)(=O)N2CCCC2)cc1	x	-1%	x
COc1ccc(NC(=O)/C(Cl)=C(/Cl)S(=O)(=O)Cc2ccccc2)cn1	-21	1.3µM*	-27%
OCC1OC(c2ccc3c(c2)OCO3)C=CC1Oc1ccc(C2CCCC2)cc1 (stereo unspecified)	x	-5%[13.5 µM]	x
N#CCSc1nnc(Cc2cccc3ccccc23)n1C1CCCCC1	u	3%	-4%
Cc1ccc(NC(=O)/C(=C/c2cccc(Br)c2)NC(=O)c2ccco2)cc1	-20	u	-14%
COCCNC(=O)C1(C)Oc2ccccc2NC1=O (stereo unspecified)	-7	7%	0%
CCCCCCCCCCCCCCCCCCOCC(O)CO (stereo unspecified)	x	0%	-6%
CCCCC1=CC2=CC(=O)C(C)(OC(=O)CC)C(=O)C2=CN1Cc1ccc2c(c1)OCO2 (stereo unspecified)	x	14%[13.5 µM]	-2%
O=C(c1ccc(-c2ccc(Cl)cc2)o1)N1CCN(c2ccc([N+](=O)[O-])cc2Cl)CC1	-20	3.2µM*	-16%
COc1ccccc1CNC(=O)CSc1nnc2ccc(-c3cccnc3)nn12	x	5%	x
COc1ccc(/C=C(/NC(=O)c2ccccc2)C(=O)NC2CCS(=O)(=O)C2)cc1 (stereo unspecified)	-7	u	-16%
CCOC(=O)c1c(NC(=O)C[n+]2ccccc2)sc2c1CCCC2	x	2%	x
Oc1ccc(N=Nc2cccc(Cl)c2)cc1C=Nc1ccc(N2CCOCC2)cc1	-25	u	-26%
CCCCn1cnc2sc(-c3ccccc3)cc2c1=O	32	u	u
Cc1no[n+]([O-])c1COc1ccc(/C=C(\C#N)C(N)=O)cc1	69	10µM*	-18%
Cc1n[nH]c(C)c1Cc1ccc(C(=O)O)cc1	u	4%	4%
CC(C)(C)NC(=O)c1cccc(NC(=O)c2cccc(O)c2)c1	39	-4%	-6%
COc1cc(CC(=O)Nc2ccc(S(=O)(=O)N(C)C)cc2)cc(OC)c1OC	7	u	-10%
O=C(Cc1coc2ccc3ccccc3c12)Nc1nnc(C2CC2)s1	-100*	-11%	x
C[C@H]1COC(=O)[C@H]2CCCN2C(=O)[C@@H](C)COC(=O)[C@H](Cc2ccccc2)NC1=O	x	3%[13.5 µM]	x
CCOc1ccccc1NC(=O)CN(C)S(=O)(=O)c1ccc(OC)c(C)c1	19	u	16µM*
SMILES	PNC assembly inh	ALDH1A1 inh	HPGD inh
Cc1c(Cl)c(=O)oc2cc(OCC(=O)NCc3cccs3)ccc12	-108*	u	u
CSc1ccccc1-n1nnnc1SCc1ccccc1	u	7.1µM*	-30%
NNC(=O)c1ccc([N+](=O)[O-])c(CS(=O)(=O)c2ccc(Cl)cc2)c1	-11	11µM*	-19%
COc1cc(NC(=O)CSc2nc(C)cs2)cc(OC)c1	u	-12%	-12%
Cc1ccccc1-n1c(=O)c2ccccc2n2cnnc12	u	5%	2%
NC(=O)NC(=O)COC(=O)CC12CC3CC(CC(C3)C1)C2	x	-7%	x
O=C(CSc1nnc(COc2ccccc2F)n1-c1ccccc1)NCc1ccco1	u	-9%	20µM*
CC(=O)OC[C@@H]1O[C@H](C/C=N\O[C@@H]2O[C@H](COC(C)=O)[C@@H](OC(C)=O)[C@H](OC(C)=O)[C@H]2OC(C)=O)C=C[C@@H]1OC(C)=O	x	4%[13.5 µM]	x
O=C(CN1CCN(S(=O)(=O)c2ccc(Br)cc2)CC1)N/N=C/c1ccco1	33	3%	-2%
COc1cc(/C=N/NS(=O)(=O)c2ccc(C)c([N+](=O)[O-])c2)ccc1O	x	13µM*	x
c1csc(-c2nc3c4ccccc4c4ccccc4c3[nH]2)c1	41	u	u
Cc1ccc(S(=O)(=O)NCCCNS(C)(=O)=O)cc1	u	u	-6%
O=C(O)c1sccc1S(=O)(=O)Nc1ccc(Cl)cc1	x	0%	-10%
O=C(O)CCn1c(=O)c2ccccc2c2ccccc2c1=O	17	9%	-9%
O=c1[nH]c(S)nc2sc3c(c12)CCCC3	x	4.5µM*	x
COc1ccc(N(C)C(=O)c2cc3c(Cl)nc4ccccc4c3s2)cc1	u	-6%	16µM*
